# Screening data from PubChem BioAssay.
# Rtt109 Vps75: blocks Candida albicans Rtt109/Vps75 acetyltransferase activity; purified Rtt109/Vps75, ThioGlo CoA-SH fluorescence, 4 h; 330,000 tested, 0.16% active; AID 540336; inhibition, % at 34.9 µM;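 active = inhibition of at least 50% in every replicate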
# Target sequence (Q5AAJ8 whole entry, looked up): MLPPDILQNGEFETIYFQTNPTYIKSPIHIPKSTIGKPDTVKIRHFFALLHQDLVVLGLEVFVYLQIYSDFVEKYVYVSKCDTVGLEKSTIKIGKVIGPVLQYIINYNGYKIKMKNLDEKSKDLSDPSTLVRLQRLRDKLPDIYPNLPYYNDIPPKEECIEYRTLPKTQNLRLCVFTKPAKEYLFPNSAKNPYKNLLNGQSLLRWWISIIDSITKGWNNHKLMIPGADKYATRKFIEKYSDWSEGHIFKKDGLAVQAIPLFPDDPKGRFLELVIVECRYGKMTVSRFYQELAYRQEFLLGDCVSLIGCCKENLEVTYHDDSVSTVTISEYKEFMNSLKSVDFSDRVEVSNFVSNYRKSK
# TLR4-MyD88 BLA: TLR4-MyD88 interaction inhibition in cells. O00206+Q99836. HeLa CL3-4 TLR4/MyD88 BLA complementation, FRET ratio. inhibition, % at 8.4 µM. 200,000 tested, 0.18% active; in the data active = inhibition above about 25%
# m5-HT2A agonist: mouse HTR2A agonism via beta-arrestin recruitment | activation, % at 7.6 µM | CHO-K1 mHTR2A beta-arrestin complementation, luminescence; percent of 30 µM serotonin response | 360,000 tested, 0.66% active;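 active = activation above a run cutoff, the mean activation of all tested compounds plus 3 SD, cut at about 14% in these data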
# TLR9-MyD88 inh: inhibitors of human TLR9-MyD88 binding; inhibition, % at 4.98 µM; 340,000 tested, 0.21% active; Q9NR96+Q99836; CHO BLA complementation TLR9-MyD88, CCF4 FRET ratio; AID 504734;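 active = inhibition above the mean over all tested compounds plus 3 SD, cut at about 21% in these data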
# NOD2 RIPK2 PPI: inhibitors of human NOD2-RIPK2 interaction. O43353. CHO BLA complementation NOD2-RIPK2, CCF4 ratio. inhibition, % at 4.98 µM. 360,000 tested, 0.38% active. AID 624267; in the data active = inhibition above about 21%
# LANA-H2A inh: blocks KSHV LANA binding to histone H2A/H2B. Q9QR71. cell-free LANA-H2A/H2B peptide, fluorescence polarization. inhibition, % (no concentration beside the values). 320,000 tested, 0.6% active. AID 2629; in the data active = inhibition mostly above about 10%, no sharp cut-off; inactive = mostly below about 6.7%
# OPRM1 ag: activates human mu opioid receptor in HTR2A counterscreen | shares compounds with m5-HT2A agonist | U2OS OPRM1 beta-arrestin PathHunter, luminescence; DMSO 0%, DAMGO 9.3 µM 100% | activation, % at 9.3 µM | 2,300 tested, 5.3% active | AID 624380;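 active = mean activation above the mean of DMSO-only wells plus 3 SD, cut at about 0.5% in these data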
# HTR2A ag conf: mouse HTR2A agonism confirmed; shares compounds with m5-HT2A agonist; CHO-K1 PathHunter beta-arrestin recruitment, luminescence; DMSO 0%, 30 µM serotonin 100%; activation, % at 7.6 µM; 2,300 tested, 19% active; AID 624381;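 active = mean activation across triplicates above the hit threshold derived in the original primary screen, cut at about 15% in these data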
# Numbers stand for hits; n = inactive; u = inconclusive; x = no result given. This is a sample that favours compounds with a hit; in the whole collection about 1.8% have one here.
SMILES,Rtt109 Vps75,TLR4-MyD88 BLA,m5-HT2A agonist,TLR9-MyD88 inh,NOD2 RIPK2 PPI,LANA-H2A inh,OPRM1 ag,HTR2A ag conf
CC(C)=CCN1CC[C@@]2(C)c3cc(O)ccc3C[C@@H]1C2C (stereo not given in full),n,x,n,n,n,x,x,x
O=C1C(Cc2cnc[nH]2)NC(=S)N1c1ccccc1 (stereo not given),n,x,n,n,n,n,x,x
CCCCn1c(O)c(C(=O)/C=C/c2ccc3c(c2)OCO3)c(=O)[nH]c1=O,n,x,27,n,n,n,n,n
O=C1NCCCCC1(Cl)Cl,n,x,17,n,n,x,n,n
N#Cc1c(Br)n(C2OC(CO)C(O)C2O)c2ncnc(N)c12 (stereo not given),n,x,51,n,n,x,n,100
Clc1cccc(N2CCNCC2)n1,n,n,39,n,n,n,n,24
C#C[C@]1(O)CC[C@H]2[C@@H]3CCC4=Cc5nc6nc7ccccc7n6cc5C[C@]4(C)[C@H]3CC[C@@]21C,n,x,n,n,n,n,x,x
C[C@@H]1CN([C@@H](C)CO)C(=O)CCCn2nncc2CO[C@H]1CN(C)C(=O)Oc1cccc2ccccc12,x,x,n,n,n,x,x,x
COC(=O)C1=C(c2ccc(F)cc2OCc2ccccc2)C[C@@H]2CC[C@H]1N2C(=O)NCc1ccc([N+](=O)[O-])cc1,n,x,n,n,n,n,x,x
Cc1ccc(CNCCc2ccc(F)cc2)s1,n,x,n,n,n,n,x,x
Cn1cccc1CNCCc1ccc(F)cc1,n,n,n,n,n,n,x,x
Cc1ccccc1NC1(C#N)CCCCC1,n,n,n,n,n,n,x,x
CCCN1CCO[C@@H]2c3cc(O)ccc3OC[C@H]21,n,x,58,n,n,n,n,161
COc1ccc(CCNCc2sccc2C)cc1OC,n,n,32,n,n,n,n,n
COC(=O)C1=C(c2ccc(OC(F)(F)F)cc2)C[C@@H]2CC[C@H]1N2C(=O)NCCCOC(C)C,n,x,n,n,n,n,x,x
C=CCN=C(SCC(=O)c1ccc(Cl)cc1)c1c(O)n(C)c(=O)n(C)c1=O,n,x,n,n,n,n,x,x
CCOC(=O)c1ccc(NC(=O)N2C[C@@H]3C[C@@H](C2)c2cccc(=O)n2C3)cc1,n,x,25,n,n,n,n,n
O=P(Oc1ccc(-c2ccccc2)cc1)(N1CC1)N1CC1,n,x,n,n,n,x,x,x
COC(=O)C1=C(c2ccc(F)cc2OCc2ccccc2)C[C@@H]2CC[C@H]1N2C(=O)NCc1ccccc1Br,n,x,n,n,n,n,x,x
Cc1ccc(-n2c(=S)[nH]c3ccc(C)cc3c2=O)cc1,x,x,n,n,n,x,x,x
CCCCC1(CC)COP(=O)(OCC(Cl)(Cl)Cl)OC1 (stereo not given),n,x,20,n,n,x,n,n
O=C(Oc1c(Cl)cc(Cl)c2ccccc12)N1CCCCC1,n,n,15,n,n,n,n,n
COc1ccc(CC(=O)Nc2ccc(C#N)c(Cl)c2)cc1S(=O)(=O)N1CCOCC1,n,x,n,n,n,n,x,x
C[C@]12CC[C@H](O)C[C@@H]1CC[C@@H]1[C@@H]2CC[C@]2(C)C(=O)CC[C@@H]12,n,x,22,n,n,n,n,n
c1ccc(CNCCc2ccc3c(c2)OCO3)nc1,n,n,n,n,n,n,x,x
SMILES,Rtt109 Vps75,TLR4-MyD88 BLA,m5-HT2A agonist,TLR9-MyD88 inh,NOD2 RIPK2 PPI,LANA-H2A inh,OPRM1 ag,HTR2A ag conf
Cn1c(O)c(C(=O)c2ccccc2F)c(=O)n(C)c1=O,n,n,n,n,n,n,x,x
CN(C)CCSC1c2ccccc2CSc2ccccc21 (stereo not given),x,x,n,x,n,n,x,x
Cc1cccc(-c2nc3ccc(C(=O)N4CCC5(CC4)OCCO5)cc3nc2-c2cccc(C)c2)c1,n,x,n,n,n,n,x,x
CCOP(=O)(OCC)C(O)c1ccccc1 (stereo not given),n,x,16,n,n,n,n,n
Cc1cc(C)n2c(Br)c(CN3CC4CC(C3)c3cccc(=O)n3C4)nc2n1 (stereo not given),n,n,22,n,n,n,n,n
COc1ccc(CCNCc2ccc(C)s2)cc1OC,n,n,16,n,n,n,n,n
COc1ccc(-c2ccc3c(c2)CN(C(=O)C(C)(C)C)Cc2cnnn2-3)cc1,x,x,n,x,n,x,x,x
CCc1ccc(CN2CCN(C(=O)Cc3ccccc3)CC2)cc1,n,n,n,n,n,n,x,x
O=C1/C(=C\c2ccccc2)C2OCC=C3CN4CCC56c7ccccc7N1C5C2C3CC46 (stereo not given),n,x,n,n,n,n,x,x
O=C(COc1ccc2ccccc2c1)N1CCN(Cc2c[nH]c3ccccc23)CC1,n,n,34,n,n,n,n,19
CCCCCn1c(=O)c(C(=O)NCc2ccco2)c(O)c2ccccc21,n,n,18,n,n,n,n,n
CCCCCCCSc1cc(OC)c(CCN(C)C)cc1OC,u,n,34,n,n,n,n,17
COc1cc(CCN)ccc1O,n,x,n,n,n,n,x,x
CN(Cc1cccc(-c2ccncc2)c1)C(=O)Oc1ccccc1Cl,x,x,n,x,n,x,x,x
COc1ccc(OC(=O)N(C)C[C@@H]2OCc3cnnn3CCCC(=O)N([C@H](C)CO)C[C@@H]2C)cc1,x,x,n,n,n,x,x,x
OCCNCCc1c[nH]c2ccc(OCc3ccccc3)cc12,n,x,n,n,n,n,x,x
CC1=NN=C(c2ccc(N)cc2)c2cc3c(cc2C1)OCO3,n,x,31,n,n,n,n,40
O=C(COc1ccc(Br)cc1)N1CCN(Cc2c[nH]c3ccccc23)CC1,n,n,56,n,n,n,n,28
COc1ccccc1Sc1ccccc1CC(C)N (stereo not given),n,n,n,n,n,n,x,x
Cc1ccc(S(=O)(=O)N2Cc3cc(-c4cccc(F)c4)ccc3-n3nncc3C2)cc1,x,x,n,x,n,x,x,x
C/C(=N\NC(=O)c1ccccc1)c1c(O)n(C2CCCCC2)c(=O)[nH]c1=O,n,x,n,n,n,n,x,x
N#CC1c2ccccc2C=CN1C(=O)c1ccc(N(CCCl)CCCl)cc1 (stereo not given),x,x,24,n,n,x,n,n
O=c1cccc2n1CC1CC2CN(C(c2cccc(F)c2)c2sc3ncnn3c2O)C1 (stereo not given),n,n,16,n,n,n,n,n
CC[C@H](C)[C@@H]1NC(=O)CNC(=O)c2csc(n2)[C@H](C(C)(C)O)OC(=O)C(C)(C)[C@H](CCCC(C)(Cl)Cl)OC(=O)c2csc1n2,x,x,15,x,n,x,n,n
